A549 viability – counter-screen for Nrf2 inhibitors: cytotoxicity in A549 cells | A549 ARE-Fluc cells, CellTiter-Fluor viability, 18-24 h | Potency, µM (highest dose often 46 µM), hits mostly inhibitors | actives 0.16% (n = 390,000) | AID 504648
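A549 ARE-Fluc cells in 5% FBS OPTI-MEM, 5000 cells/well, rested 2 h then exposed to compounds in concentration-response for 18-24 h at 37 °C. Viability by CellTiter-Fluor fluorescence (Ex 405/Em 525) after 30 min; luciferase luminescence (BugLite, 15 min, RT) read afterwards.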
Nrf2 block – Nrf2 pathway inhibition | A549 ARE-Fluc reporter, luciferase luminescence, 18-24 h | Potency, µM (series often up to 46 µM), usual class: inhibitors | actives 2.1% (n = 360,000) | AID 504444; further: nearly all actives have a fitted effect of over 60% in size
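Reporter: ARE-Fluc in A549. Exposure: 18-24 h, 37 °C, 5% CO2, 5% FBS OPTI-MEM. Readouts: fluorescent cytotoxicity (CellTiter-Fluor), then luminescent Nrf2 signal after BugLite.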
ATXN2 expr inh – reduces ATXN2 reporter expression in HEK-293 cells; HEK-293 ATXN2-luciferase reporter, luminescence, 24 h; Potency, µM (highest dose often 57 µM), actives largely listed as inhibitors; actives 0.72% (n = 360,000); AID 1745845; further: nearly all actives have a fitted effect of over 55% in size
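qHTS (up to 57 uM final) was run with 24 h compound exposure of reporter cells at 37 °C. Each well was multiplexed: SteadyGlo luminescence measured ATXN2-luciferase expression after a fluorogenic Gly-Phe-AFC viability readout (25 uM final).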
HepG2 viability – counter-screen for TGF-b inhibitors: cytotoxicity in HepG2 cells. HepG2 CAGA-GFP viability, ATP luminescence, 18 h. Potency, µM (top dose mostly 46.1 µM), usual class: cytotoxic. actives 0.76% (n = 410,000). AID 588856
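HepG2 CAGA-GFP cells (1000/well, DMEM with 1% FBS) received compound, then TGF-beta at 500 pg/mL final, and were incubated 18 hours at 37 degrees C. Viability was read by CellTiter-Glo luminescence. Media-only wells were set as complete cell-killing and DMSO as no toxicity.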
ATXN viability – reduces viability in counter-screen for ATXN expression inhibitors. S2 cells (HEK-293 line with an ATXN2-luciferase reporter) viability, CellTiter-Fluor protease fluorescence, 24 h. actives 0.49% (n = 400,000). Potency, µM (highest dose often 56.7 µM), hits mostly cytotoxic; further: nearly all actives have a fitted effect of over 40% in size
TGFb SMAD3 inh – TGF-b pathway inhibition. HepG2 CAGA-GFP TGF-b/SMAD3 reporter, GFP fluorescence, 18 h; TGF-beta stimulated, 500 pg/mL final. Potency, µM (titrated, usually from 46.1 µM), most hits filed as inhibitors. actives 1.2% (n = 410,000); further: nearly all actives have a fitted effect of over 65% in size
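HEPG2 CAGA-GFP cells (1000/well, DMEM with 1% FBS) were pre-incubated 2 h at 37 degrees C, given compound by pin tool, then stimulated with TGF-beta at 500 pg/mL final for 18 h before per-cell GFP fluorescence imaging.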
Numbers stand for hits; . = inactive; ? = inconclusive; / = no result given. A selection: hits, their analogues and other compounds. The true share with any hit is near 3.8%. The call rests on the fitted dose curve; in most records, active means well fitted curve in the direction sought with a large enough effect; inconclusive means small, poorly fitted or top-dose-only effect, or another doubt; inactive means no such curve, though single readings can be large; an effect the other way counts as inactive or inconclusive.

SMILES	A549 viability	Nrf2 block	ATXN2 expr inh	HepG2 viability	ATXN viability	TGFb SMAD3 inh
COc1cccc2c1OC[C@@H](CO)[C@H]2N(C)C(=O)Nc1ccc(Cl)cc1Cl	.	18µM	.	.	.	?
Cc1ccc(CCNC(=O)c2cc3n(n2)CCCN(Cc2ccc(C)cc2)C3=O)cc1	.	/	.	.	.	.
O=S1(=O)N[C@@H](Cc2ccccc2)COc2cccc(N3CCN(Cc4ccccc4F)CC3)c21	/	/	?	/	28µM	/
CCCn1c(=O)sc2cc(NC(=O)c3ccc(OC)c(Br)c3)ccc21	.	16.4µM	?	.	?	.
Cc1cccc(OCCOC(=O)c2c(-c3ccccc3)noc2C)c1	.	?	.	.	.	.
CC(C)(C)c1ccc(-n2nc(C(N)=O)c(O)cc2=O)cc1	.	?	.	.	?	.
c1ccc(-c2nc(-c3ccncc3)no2)cc1	.	?	.	.	.	.
CCC1OC(=O)C[C@@H](O)[C@H](C)[C@@H](O[C@@H]2O[C@H](C)C[C@H](N(C)C)[C@H]2O)[C@@H](CC=O)C[C@@H](C)C(=O)/C=C/[C@]2(C)OC2C1C (stereo not given in full)	/	/	/	/	16µM	/
FC(F)(F)c1cccc(Sc2nc(-c3ccccc3)nnc2C(F)(F)F)c1	.	/	?	.	28.2µM	.
Cc1ccc2c(C)ccnc2c1	/	/	/	.	/	?
COc1ccc(CN2CCC3(CCC(CNC(=O)c4ccco4)O3)CC2)c(OC)c1C (stereo not given)	/	/	/	/	.	/
Nc1nc(-c2cccs2)c(NC(=O)c2ccccc2)s1	.	.	?	.	22µM	?
CC(C)C[C@H](NC(=O)c1[nH]cnc1C(=O)Nc1ccc(Cl)cc1)C(=O)OC(C)(C)C	.	?	?	.	28.2µM	?
CCn1c(=O)c2cc(C(=O)NC3CCC(C)CC3)sc2c2ccccc21 (stereo not given)	.	.	.	.	.	.
O=C1C(Cc2ccccc2)Nc2ncnc(N3CCc4ccccc4C3)c2N1Cc1ccc(Cl)cc1 (stereo not given)	.	?	?	.	?	18µM
C[C@@]12C=CC(=O)C=C1CC[C@@H]1[C@@H]2[C@H](O)C[C@]2(C)[C@@H]1CC[C@]2(O)C(=O)CO	/	/	/	/	.	/
Nc1c(Cl)ncnc1NCCc1ccc(O)cc1	.	5.8µM	.	.	.	.
CCN(CC)S(=O)(=O)c1cccc(C(=O)Nc2nc3cc4c(cc3s2)OCCO4)c1	?	15µM	?	.	?	.
CCn1c2ccccc2c2cc(NC(=O)COC(=O)Cc3cn4ccsc4n3)ccc21	.	?	28µM	.	.	?
COc1ccc(C(=O)Nc2ccc3c(c2)C(=O)c2ccccc2C3=O)cc1OC	.	?	.	.	.	.
CC(c1ccc(Cl)cc1)n1c(-c2ccc3ccccc3n2)n[nH]c1=S (stereo not given)	?	18.4µM	.	.	.	.
CCC1CN(CCNC(=O)c2ccnc(Cl)c2)Cc2cc(OC)ccc2O1 (stereo not given)	/	/	/	/	.	/
Cc1ccc(C(=O)NCCN2C3=NC[C@@H](Cc4ccccc4)N3C[C@H]2Cc2ccc(O)cc2)cc1Br	.	.	25µM	11µM	?	16µM
Cc1ccc(-c2ccc(/C=N/c3ncn[nH]3)o2)cc1Cl	.	.	15.8µM	.	.	?
CC(C(=O)Nc1ccccc1)n1nnc2sc3c(c2c1=O)CCCC3 (stereo not given)	.	?	.	.	.	14µM
Cc1sc2ncnc(N3CCC(C(=O)NNC(=O)c4ccccc4Cl)CC3)c2c1C	.	16.4µM	.	.	?	.
CC1CCN(c2ccc(NC(=O)C3CCCN3S(=O)(=O)c3ccc(F)cc3)cc2)CC1 (stereo not given)	.	.	?	.	.	.
OC(c1ccc(F)c(F)c1)c1ncc(-c2cccc(F)c2)[nH]1 (stereo not given)	/	/	.	.	.	.
O=C(CN1CCOCC1)N/N=C/c1c(O)ccc2ccccc12	.	?	10.6µM	.	?	.
Cc1cc(C(O)c2ncc(-c3ccc(Oc4ccccc4)cc3)[nH]2)ccc1F (stereo not given)	/	/	?	.	?	?

Screens (PubChem)
